EP2 mod: EP2 receptor (human) modulation. EP2-expressing cells, cAMP HTRF FRET, PGE2 co-stimulation. induction, % at 25 µM. AID 940. actives 0.83% (n = 260,000). P43116;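 active means compounds whose cAMP rise, as percent of the full-agonist control response, exceeds 60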;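 further: rat C6 glioma line stably carrying human EP2 under a CMV promoter; the protocol text gives 20 µM as final concentration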
EP2 antag: inhibitors of human EP2 prostaglandin E2 receptor | C6 glioma cells expressing human EP2, cAMP TR-FRET; cells stimulated with saturating PGE2 | inhibition, % at 25 µM | AID 1422 | actives 0.52% (n = 260,000);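 active means percent inhibition above 40 after rounding to a whole number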;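 further: rat C6 glioma host cells with rolipram phosphodiesterase inhibitor present; the protocol text gives 20 µM as final concentration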
CHT inh: inhibitors of human choline transporter CHT | AID 488975 | CHT-expressing cells, membrane potential dye, choline response; hits give low values | Q9GZV3 | B-score at 10 µM | actives 0.86% (n = 310,000);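 active means B-score over 3 SD under the library average, and starting fluorescence ratio not unusually high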;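 further: choline stimulus applied at its EC90 after an EC20 pre-addition; B-score computed on integrated fluorescence ratio after choline addition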
Target sequence (Q9GZV3 whole entry, looked up): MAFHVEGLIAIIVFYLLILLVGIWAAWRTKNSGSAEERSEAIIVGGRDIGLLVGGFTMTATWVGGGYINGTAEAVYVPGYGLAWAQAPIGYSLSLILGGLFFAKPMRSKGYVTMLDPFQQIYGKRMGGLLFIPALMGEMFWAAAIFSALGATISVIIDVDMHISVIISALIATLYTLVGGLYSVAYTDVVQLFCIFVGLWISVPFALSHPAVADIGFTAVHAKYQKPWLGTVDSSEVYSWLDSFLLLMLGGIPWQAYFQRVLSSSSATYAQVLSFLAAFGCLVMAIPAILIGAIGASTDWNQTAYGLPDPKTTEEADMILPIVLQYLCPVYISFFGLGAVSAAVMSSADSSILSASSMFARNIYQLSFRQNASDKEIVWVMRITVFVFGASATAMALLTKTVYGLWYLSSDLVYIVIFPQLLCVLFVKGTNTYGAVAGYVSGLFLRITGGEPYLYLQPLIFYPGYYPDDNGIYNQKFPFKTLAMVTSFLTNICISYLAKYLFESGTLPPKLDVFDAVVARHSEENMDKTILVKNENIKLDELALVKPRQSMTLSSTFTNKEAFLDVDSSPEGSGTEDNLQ
CHT PAM: allosterically activates the human high affinity choline transporter. Q9GZV3. CHT-expressing cells, membrane potential dye, choline EC20; hits give high values; LV-AA mutant CHT in HEK293 cells. B-score at 10 µM. actives 0.49% (n = 310,000);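 active means initial fluorescence not abnormally high and integrated response B-score, plate-corrected, over 3 SD above library mean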
CHT activ conf: human CHT activation, confirmatory screen. AID 504833. actives 91% (n = 2,500). shares compounds with CHT PAM. CHT-expressing cells, membrane potential dye fluorescence (FDSS); % of choline EC20–EC90 response window; HEK293 expressing CHT LV-AA mutant; choline added at its EC20. activation, % at 10 µM;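 active means primary screen active, with duplicate mean activation above negative control mean plus 3 SD, cut at about 11% in these data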
HEK293 MP dye: counter-screen for CHT activators: effect in parental HEK293 cells | membrane potential dye fluorescence (FDSS); measured after EC20 choline addition | actives 62% (n = 2,500) | ratio readout change at 10 µM, hits read low | AID 623908 | shares compounds with CHT PAM;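 active means duplicate-averaged ratio beyond 3 SD from buffer wells, up or down, though filed actives are nearly all decreases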
Large screens that a line does not name were inactive (follow-up assays come after a bar, where shown). Rows were chosen to be rich in hits. Some 2.1% of all compounds tested hit in one or more screens of this group.

O=C(Nc1ccccc1Cl)c1ccccc1Cl	none
OCCNc1c2ccccc2nc2ccccc12	CHT PAM 6.32 | CHT activ conf 40.3 | HEK293 MP dye -47.2
COc1ccc(-c2cn3cccnc3n2)cc1F	none | CHT activ conf 15 | HEK293 MP dye -33
O=C(O)[C@H]1CN(C(=O)c2ccco2)C[C@@H]1c1ccc(F)cc1	none (no result: EP2 antag, CHT inh, CHT PAM)
CC1(C)CC(n2c(=S)[nH]c3ccccc3c2=O)CCO1 (stereo unspecified)	none (no result: EP2 antag)
CN1CCN(c2nc3c(c(=O)[nH]c(=O)n3C)n2CCSc2nc3ccccc3s2)CC1	CHT PAM 9.23 | CHT activ conf 50.2 | HEK293 MP dye -55.3
CC(C)CCOC(=O)/C(=C/c1ccco1)NC(=O)/C=C/c1ccccc1	CHT PAM 8.4 | CHT activ conf 16 | HEK293 MP dye inactive
CCOc1ccc(N(Cc2ccc(OC)c(OC)c2)C(=O)c2ccco2)cc1	none
CC1=NN(c2nc3ccccc3[nH]2)C(=O)/C1=C/N(C)C	none | CHT activ conf 46.2 | HEK293 MP dye -32.9
NC(=O)c1ccccc1NC(=O)c1ncoc1-c1cccs1	none (no result: CHT inh, CHT PAM)
Cc1cc(N2CCN(c3ccccn3)CC2)n2cc(-c3ccccc3)nc2n1	none
Cc1sc(NC(=O)c2cccnc2)nc1-c1ccc(Cl)c(Cl)c1	none (no result: CHT inh, CHT PAM)
COc1ccccc1OCC(O)Cn1c(=N)n(Cc2ccccc2)c2ccccc21 (stereo unspecified)	CHT PAM 9.55 | CHT activ conf 28.5 | HEK293 MP dye inactive
CCCC[C@@H]1CNC(=O)C(=O)N1CCCc1cc(OC)c(OC)c(OC)c1	none
COc1cccc(N(C(=O)Cc2cccs2)C(C(=O)NC2CCCC2)c2ccc(C)o2)c1 (stereo unspecified)	none (no result: CHT inh, CHT PAM)
O=c1c2ccccc2nc(SCCN2CCOCC2)n1Cc1ccccc1	none (no result: CHT inh, CHT PAM)
COc1cc2c(cc1OC)C(c1cccs1)N(C(=O)c1ccncc1)CC2 (stereo unspecified)	none
C=CC[n+]1c(C)ccc2ccccc21	none (no result: CHT inh, CHT PAM)
N#CCn1nnc(-c2ccc(C(F)(F)F)cc2)n1	none (no result: CHT inh, CHT PAM)
CCCN(CC(=O)Nc1cc(Cl)ccc1Cl)C(=O)/C=C/c1ccco1	CHT PAM 6.8 | CHT activ conf 31 | HEK293 MP dye inactive
O=C(Nc1ccc(Cl)cc1)c1csc(-c2ccncc2)n1	none
Cc1cc(C)c2c(N)c(C(=O)Nc3cc(Cl)ccc3C)sc2n1	none (no result: CHT inh, CHT PAM)
CC(C)c1nc(SCC(=O)NNC(=O)c2ccco2)c2c3c(sc2n1)CCCC3	none (no result: CHT inh, CHT PAM)
CC(Nc1ccnc2cc(Cl)ccc12)c1ccc(S(N)(=O)=O)cc1 (stereo unspecified)	none (no result: EP2 mod, EP2 antag) | CHT activ conf 35.4 | HEK293 MP dye -46
CN(C)CCC1CCN(c2cc(C#N)c(C#N)cc2[N+](=O)[O-])CC1	CHT PAM 7.16 | CHT activ conf 57.7 | HEK293 MP dye -63.9
COc1cccc(C(=O)N2N=C(c3ccccc3)CC2(O)C(F)(F)F)c1 (stereo unspecified)	none
CS(=O)(=O)Nc1cccc(C2=NN(S(=O)(=O)c3ccccc3)C(c3ccco3)C2)c1 (stereo unspecified)	none | CHT activ conf 26 | HEK293 MP dye inactive
O=C(Nc1ccccc1N1CCOCC1)c1ccccc1NS(=O)(=O)c1ccc(F)c(F)c1	none
Cc1nnc(SCCn2c(N3CCN(C)CC3)nc3c2c(=O)[nH]c(=O)n3C)s1	CHT PAM 6.87 | CHT activ conf 58.8 | HEK293 MP dye -67.2
CCOC(=O)c1c[nH]c2nc(C)ccc2c1=O	CHT PAM 10.2 | CHT activ conf 62.7 | HEK293 MP dye -62.5
CCNC(=O)/C(C#N)=C/c1c(N2CCN(C)CC2)nc2c(C)cccn2c1=O	CHT PAM 6.3 (no result: EP2 mod, EP2 antag) | CHT activ conf 49 | HEK293 MP dye -53
Cc1nc(N)nc2ccccc12	none (no result: CHT inh, CHT PAM)
CCC(=O)OC1(C)C(=O)C2=COC(c3ccc(OC)cc3)=CC2=C(Br)C1=O (stereo unspecified)	none
O=C(CCn1nnc2ccccc21)NC1(c2cccc(F)c2)CCCC1	none (no result: EP2 antag, CHT inh, CHT PAM)

Compound activity from PubChem.
